What all share (set-up): scale not given: direction of the effect not stated beside the values
For assay [1], the target named is Protein translocase subunit SecA (Escherichia coli (strain K12)) (UniProt P10408). Nature of the assay: Assay to Identify E. coli SecA ATPase Inhibitors. The assay is classed as functional. Conditions: 30 µM.
Assay [2] deals with T1, Ubiquitin-activating enzyme e1, putative (Leishmania donovani (strain BPK282A1)) (UniProt E9BSI1).
T1 sequence (whole entry): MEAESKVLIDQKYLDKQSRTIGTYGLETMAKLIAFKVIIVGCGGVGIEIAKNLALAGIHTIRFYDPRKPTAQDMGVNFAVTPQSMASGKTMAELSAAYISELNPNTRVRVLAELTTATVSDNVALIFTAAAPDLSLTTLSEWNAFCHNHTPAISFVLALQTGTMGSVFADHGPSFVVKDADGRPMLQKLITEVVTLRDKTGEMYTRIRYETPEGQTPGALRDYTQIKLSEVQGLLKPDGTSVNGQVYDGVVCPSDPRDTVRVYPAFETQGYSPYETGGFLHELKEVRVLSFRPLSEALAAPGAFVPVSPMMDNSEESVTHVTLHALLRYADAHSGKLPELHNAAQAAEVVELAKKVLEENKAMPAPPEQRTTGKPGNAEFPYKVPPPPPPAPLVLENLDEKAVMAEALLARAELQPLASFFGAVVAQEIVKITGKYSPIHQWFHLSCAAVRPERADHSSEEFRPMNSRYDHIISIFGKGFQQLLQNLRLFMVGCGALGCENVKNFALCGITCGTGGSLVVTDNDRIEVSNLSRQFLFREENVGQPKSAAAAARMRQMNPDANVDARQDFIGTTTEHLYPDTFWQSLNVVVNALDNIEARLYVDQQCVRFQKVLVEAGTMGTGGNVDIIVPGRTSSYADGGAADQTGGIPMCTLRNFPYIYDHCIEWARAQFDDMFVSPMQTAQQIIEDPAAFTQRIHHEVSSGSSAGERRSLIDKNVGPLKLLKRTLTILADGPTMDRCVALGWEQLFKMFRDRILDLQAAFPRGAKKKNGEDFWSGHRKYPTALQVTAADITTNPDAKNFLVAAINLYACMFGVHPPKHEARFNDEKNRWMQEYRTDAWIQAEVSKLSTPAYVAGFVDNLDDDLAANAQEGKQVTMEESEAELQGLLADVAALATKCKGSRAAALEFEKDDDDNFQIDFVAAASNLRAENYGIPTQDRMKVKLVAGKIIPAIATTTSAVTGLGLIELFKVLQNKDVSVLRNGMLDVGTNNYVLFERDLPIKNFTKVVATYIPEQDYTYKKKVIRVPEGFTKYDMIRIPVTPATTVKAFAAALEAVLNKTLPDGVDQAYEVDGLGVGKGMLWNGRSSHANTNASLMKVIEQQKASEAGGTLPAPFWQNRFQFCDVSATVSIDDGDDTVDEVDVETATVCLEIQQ
Nature of the assay: Leishmania donovani Ubiquitin Activating Enzyme (LdE1). Format: functional. Particulars: 30 µM.

Assay [3] deals with AMP-activated protein kinase, AMPK (Homo sapiens) (UniProt P54646+O43741+P54619+Q9UGJ0+Q9Y478+Q13131+Q9UGI9). Nature of the assay: AMP-dependent Kinase enzyme assay. An in vitro enzyme assay that detects ADP turnover that is directly proportional to AMPK activity. This uses naive AMPK that is activated during the assay with MK-8722. The assay is classed as functional. Particulars: 30 µM.

The target in assay [4] is Sialic acid-binding Ig-like lectin 9 (Homo sapiens) (UniProt Q9Y336). Nature of the assay: Hs-Siglec9 ALPHAscreen SOP 20170721. Conditions: 10 µM. On the technique in general: Bead proximity is the source of the signal in Alpha formats.
Chain of Sialic acid-binding Ig-like lectin 9 (Homo sapiens) (Q9Y336 whole entry): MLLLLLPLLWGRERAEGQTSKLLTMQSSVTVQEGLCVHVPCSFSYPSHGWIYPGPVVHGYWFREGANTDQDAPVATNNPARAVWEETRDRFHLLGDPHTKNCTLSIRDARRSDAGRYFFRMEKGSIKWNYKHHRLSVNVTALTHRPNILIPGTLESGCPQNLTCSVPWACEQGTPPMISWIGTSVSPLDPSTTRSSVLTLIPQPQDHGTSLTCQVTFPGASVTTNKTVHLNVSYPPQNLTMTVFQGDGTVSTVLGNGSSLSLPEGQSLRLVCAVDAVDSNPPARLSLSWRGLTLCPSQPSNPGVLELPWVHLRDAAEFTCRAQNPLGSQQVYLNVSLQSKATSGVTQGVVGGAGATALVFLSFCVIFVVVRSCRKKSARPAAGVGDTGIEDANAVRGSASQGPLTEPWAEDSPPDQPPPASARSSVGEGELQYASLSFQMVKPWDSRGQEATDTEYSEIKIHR
The test system of assay [5] is Trypanosoma cruzi. Nature of the assay: Trypanosoma cruzi phosphomannomutase and mannose-1-phosphate guanylyltransferase assay. The assay is classed as functional. Conditions: 10 µM.
Assay [6] concerns the target T2, Arginase-2, mitochondrial (Homo sapiens) (UniProt P78540).
T2 sequence (whole entry): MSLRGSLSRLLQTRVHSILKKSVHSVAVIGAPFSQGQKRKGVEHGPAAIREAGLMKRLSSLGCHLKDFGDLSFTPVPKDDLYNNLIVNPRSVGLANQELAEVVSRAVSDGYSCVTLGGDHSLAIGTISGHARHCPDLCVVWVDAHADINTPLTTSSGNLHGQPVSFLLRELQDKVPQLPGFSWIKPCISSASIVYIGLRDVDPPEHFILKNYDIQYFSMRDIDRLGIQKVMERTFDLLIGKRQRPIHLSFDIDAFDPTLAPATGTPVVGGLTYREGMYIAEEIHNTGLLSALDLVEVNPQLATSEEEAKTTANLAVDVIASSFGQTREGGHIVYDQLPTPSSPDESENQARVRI
Nature of the assay: in vitro enzyme assay to detect the production of urea directly proportional to the activity of Arginase II. Note: in the data most compounds retested in dose-response had high values. The assay is classed as functional. Conditions: 33.3 µM.

For assay [7], the target named is T3, Proteasome subunit beta (Trypanosoma cruzi) (UniProt O96673).
T3 sequence (whole entry): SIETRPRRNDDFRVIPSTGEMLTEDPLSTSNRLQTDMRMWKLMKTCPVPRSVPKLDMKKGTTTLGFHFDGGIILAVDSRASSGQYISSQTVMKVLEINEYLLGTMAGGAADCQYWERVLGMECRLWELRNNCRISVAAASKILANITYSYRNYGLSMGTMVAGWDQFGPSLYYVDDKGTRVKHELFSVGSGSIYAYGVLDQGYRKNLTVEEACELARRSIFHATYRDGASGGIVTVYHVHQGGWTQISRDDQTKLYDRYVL
Nature of the assay: Trypanosoma cruzi proteasome chymotrypsin-like activity (TcProtChymo) assay. Note: in the data most compounds retested in dose-response had high values. The assay is classed as functional. Particulars: 9.37 µM.

The species entered for assay [8] is Homo sapiens. Nature of the assay: To identify inhibition of the IFN signalling (Jak-Stat) pathway via expression of an eGFP reporter gene under the control of an IFN-stimulated response element (ISRE) containing MxA promoter. Format: functional. Particulars: 30 µM. For orientation: Reporter assays use an easily measured gene product as a stand-in for the process of interest.

The target of assay [9] is T4, Tyrosyl-tRNA synthetase, putative (Trypanosoma cruzi (strain CL Brener)) (UniProt Q4DSP6).
T4 sequence (whole entry): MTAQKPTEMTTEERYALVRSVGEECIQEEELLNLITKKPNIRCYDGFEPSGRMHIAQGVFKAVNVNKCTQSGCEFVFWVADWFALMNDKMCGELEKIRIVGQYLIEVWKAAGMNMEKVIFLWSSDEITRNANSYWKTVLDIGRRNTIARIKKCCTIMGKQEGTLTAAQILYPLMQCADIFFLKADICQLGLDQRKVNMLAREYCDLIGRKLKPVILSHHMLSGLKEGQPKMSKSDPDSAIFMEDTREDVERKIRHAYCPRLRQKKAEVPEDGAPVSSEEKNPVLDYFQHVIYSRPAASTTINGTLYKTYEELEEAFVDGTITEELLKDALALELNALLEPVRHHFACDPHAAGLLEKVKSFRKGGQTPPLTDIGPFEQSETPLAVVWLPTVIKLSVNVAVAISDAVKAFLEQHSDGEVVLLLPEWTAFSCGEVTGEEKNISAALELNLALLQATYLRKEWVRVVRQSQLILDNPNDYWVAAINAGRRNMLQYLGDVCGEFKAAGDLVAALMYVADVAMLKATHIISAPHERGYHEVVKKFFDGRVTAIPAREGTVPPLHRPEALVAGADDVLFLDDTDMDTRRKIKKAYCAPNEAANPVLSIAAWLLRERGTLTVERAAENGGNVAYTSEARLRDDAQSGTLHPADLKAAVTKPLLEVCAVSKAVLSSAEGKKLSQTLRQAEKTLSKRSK
Nature of the assay: Trypanosoma cruzi tyrosyl tRNA synthetase (TcYRS) _High Tyrosine SOP. Note: in the data most compounds retested in dose-response had high values. Particulars: 30 µM. The assay is classed as functional.

Assay [10] deals with T4, Tyrosyl-tRNA synthetase, putative (Trypanosoma cruzi (strain CL Brener)). Nature of the assay: Trypanosoma cruzi tyrosyl tRNA synthetase (TcYRS) SOP. The assay is classed as functional. Particulars: 30 µM.
The target of assay [11] is Chromo domain-containing protein 1 (Saccharomyces cerevisiae (strain ATCC 204508 / S288c) (Baker's yeast)) (UniProt P32657). Nature of the assay: ScCHD-1 Enzyme Inhibition Assay. Note: in the data most compounds retested in dose-response had high values. The assay is classed as functional. Conditions: 30 µM.
Chain of Chromo domain-containing protein 1 (Saccharomyces cerevisiae (strain ATCC 204508 / S288c) (Baker's yeast)) (P32657 whole entry, the tested form may be a part): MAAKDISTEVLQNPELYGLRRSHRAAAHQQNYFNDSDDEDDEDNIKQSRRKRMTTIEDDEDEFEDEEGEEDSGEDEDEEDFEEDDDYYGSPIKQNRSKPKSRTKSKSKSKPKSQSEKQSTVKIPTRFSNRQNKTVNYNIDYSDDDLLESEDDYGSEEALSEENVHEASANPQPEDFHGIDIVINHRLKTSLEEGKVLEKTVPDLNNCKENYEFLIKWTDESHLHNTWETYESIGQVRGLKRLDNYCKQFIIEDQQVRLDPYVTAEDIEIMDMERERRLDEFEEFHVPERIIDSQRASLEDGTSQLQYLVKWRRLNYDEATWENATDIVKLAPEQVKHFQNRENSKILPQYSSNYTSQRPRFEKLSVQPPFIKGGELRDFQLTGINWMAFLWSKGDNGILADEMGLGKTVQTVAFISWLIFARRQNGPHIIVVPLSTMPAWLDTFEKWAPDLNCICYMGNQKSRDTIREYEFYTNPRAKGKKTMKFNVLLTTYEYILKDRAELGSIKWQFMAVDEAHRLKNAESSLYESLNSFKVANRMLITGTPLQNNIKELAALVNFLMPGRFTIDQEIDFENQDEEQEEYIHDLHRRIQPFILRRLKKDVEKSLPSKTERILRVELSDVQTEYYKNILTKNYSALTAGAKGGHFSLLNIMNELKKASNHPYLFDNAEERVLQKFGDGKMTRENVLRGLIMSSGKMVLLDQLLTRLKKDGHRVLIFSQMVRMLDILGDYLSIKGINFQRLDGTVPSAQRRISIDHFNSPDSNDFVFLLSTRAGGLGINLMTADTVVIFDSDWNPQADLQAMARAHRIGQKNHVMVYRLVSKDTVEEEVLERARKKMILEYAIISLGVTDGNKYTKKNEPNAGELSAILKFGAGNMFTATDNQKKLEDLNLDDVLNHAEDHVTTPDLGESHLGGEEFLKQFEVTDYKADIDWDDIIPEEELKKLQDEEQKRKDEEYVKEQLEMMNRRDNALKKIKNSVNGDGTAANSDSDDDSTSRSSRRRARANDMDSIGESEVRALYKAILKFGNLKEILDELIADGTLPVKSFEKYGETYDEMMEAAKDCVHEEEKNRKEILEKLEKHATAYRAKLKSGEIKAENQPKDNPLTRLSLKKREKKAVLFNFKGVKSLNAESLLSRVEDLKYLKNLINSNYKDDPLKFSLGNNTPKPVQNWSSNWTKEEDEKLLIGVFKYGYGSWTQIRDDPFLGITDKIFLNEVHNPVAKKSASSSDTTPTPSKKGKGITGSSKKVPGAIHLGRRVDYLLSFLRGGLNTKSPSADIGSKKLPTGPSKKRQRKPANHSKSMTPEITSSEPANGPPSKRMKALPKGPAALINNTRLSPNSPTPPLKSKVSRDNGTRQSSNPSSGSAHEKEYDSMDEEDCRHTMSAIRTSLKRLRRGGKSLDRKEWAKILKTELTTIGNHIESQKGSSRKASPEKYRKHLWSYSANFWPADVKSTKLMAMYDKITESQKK

For some assays here: Entries with a potency or affinity are not part of this list.

Chain of Protein translocase subunit SecA (Escherichia coli (strain K12)) (P10408 whole entry): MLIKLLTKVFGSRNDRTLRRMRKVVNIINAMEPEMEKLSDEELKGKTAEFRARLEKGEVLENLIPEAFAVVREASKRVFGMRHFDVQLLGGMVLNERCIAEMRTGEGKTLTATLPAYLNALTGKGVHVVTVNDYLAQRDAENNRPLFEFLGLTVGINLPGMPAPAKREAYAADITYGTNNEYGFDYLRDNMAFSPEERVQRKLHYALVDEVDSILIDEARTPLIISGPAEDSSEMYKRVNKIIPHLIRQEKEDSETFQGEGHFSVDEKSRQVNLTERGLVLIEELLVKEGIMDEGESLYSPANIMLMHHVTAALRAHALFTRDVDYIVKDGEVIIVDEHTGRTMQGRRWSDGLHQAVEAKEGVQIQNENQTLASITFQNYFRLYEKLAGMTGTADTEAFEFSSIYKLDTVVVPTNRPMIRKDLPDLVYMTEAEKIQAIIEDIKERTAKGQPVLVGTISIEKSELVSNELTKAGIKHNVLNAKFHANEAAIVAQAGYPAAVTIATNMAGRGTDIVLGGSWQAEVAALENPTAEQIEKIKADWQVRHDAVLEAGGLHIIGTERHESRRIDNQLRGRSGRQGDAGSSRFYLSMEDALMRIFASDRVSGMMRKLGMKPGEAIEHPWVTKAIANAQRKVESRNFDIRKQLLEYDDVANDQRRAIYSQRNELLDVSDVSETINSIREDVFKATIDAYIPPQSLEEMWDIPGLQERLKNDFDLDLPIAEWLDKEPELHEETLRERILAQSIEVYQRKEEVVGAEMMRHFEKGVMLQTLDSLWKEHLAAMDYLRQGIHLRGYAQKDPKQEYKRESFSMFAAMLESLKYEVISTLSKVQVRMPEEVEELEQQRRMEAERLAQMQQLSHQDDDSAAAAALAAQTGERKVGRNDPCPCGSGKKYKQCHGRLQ

Consider `COc1c(C(=O)NCc2cccnc2)nnn1Cc1ccc(C)cc1`, for which the Percent Effect in assay [1] is -1.69%; in [2], 1.33%; in assay [3], 1.61%; in assay [4] it was 3.68%; in assay [5], -4.13%; in assay [6], 1.23%. Also, the Percent Effect in [7] was determined as 4.25%; in assay [8], 5.48%; in [9], 1.06%; in assay [10] it was 2.56%; in assay [11], 0.167%.
Regarding `COc1cc(C2CC(=O)Oc3cc(C)[nH]c(=O)c32)ccc1OC(F)F` (stereo not given), the Percent Effect was -2.55% in assay [1]; 17.3% in assay [2]; -1.47% in assay [3]; -4.76% in assay [4]; -5.3% in assay [5]; -6.16% in assay [6]. Moreover, the Percent Effect is 19% in assay [7]; 7.6% in assay [8]; 3.17% in assay [9]; 12.8% in [10]; -13% in assay [11].
Consider `CS(=O)(=O)c1ccc(CNCC2CCN(CCO)CC2)cc1`, for which the Percent Effect in assay [1] is -6.48%; in assay [2], 0%; in assay [3], -13.5%; in assay [4], 3.88%; in assay [5], -4.9%; in [6], -3.64%. The Percent Effect in [7] was 6.03%; in [8] it was 21.2%; in [9], -2.15%; in assay [10], -5%; in [11], -3.22%.
As to `c1cc2c(cc1C1CCCN1Cc1nnnn1C1CC1)OCCO2` (stereo not given), the Percent Effect in [1] was -3.24%; in [2], 6.94%; in assay [3], -13.5%; in assay [4] it was 29.5%; in [5], 6.32%; in assay [6] it was -5.74%. For the same compound, the Percent Effect in assay [7] is 4.39%; in assay [8], -5.04%; in assay [9], 5.26%; in assay [10], 15.4%; in assay [11], -4.08%.
In the case of `CN(C)c1nc2c(c(N3CCC(O)CC3)n1)CN(CC1CCNC1)CC2` (stereo not given), the Percent Effect in assay [1] is -1.69%; in assay [2] it was 10.8%; in [3], -1.59%; in assay [4], 10.5%; in assay [5], 0.193%; in assay [6], 0.476%. Besides, the Percent Effect was 10.9% in assay [7]; 2.62% in [8]; 12.2% in assay [9]; 19.5% in assay [10]; -4.09% in assay [11].
Turning to `COc1ccccc1C1(C(=O)NCCN2CCOCC2)CCOCC1`, the Percent Effect in [1] is -0.484%; in [2] it was 10.8%; in assay [3] it was -1.78%; in assay [4], -1.23%; in assay [5], -0.0943%; in assay [6], -2.81%. Moreover, the Percent Effect in [7] was 12.4%; in [8] it was -15.9%; in assay [9], 3.45%; in assay [10], 13.6%; in assay [11] it was -7.26%.
`CCOCCN1CCN(Cc2nnc(C3CC3)o2)CC1CC` (stereo not given): the Percent Effect was -2.67% in assay [1]; 11% in [2]; -18% in assay [3]; 17.7% in assay [4]; 8.03% in assay [5]; 18.6% in assay [6]. The Percent Effect in assay [7] is 1.95%; in assay [8] it was 2.56%; in assay [9] it was 2.15%; in [10], 7.5%; in assay [11], -5.28%.
For the compound `O=C(NCCn1ccnc1)c1ccn(-c2cccc(F)c2)n1`, the Percent Effect in assay [1] was -6.24%; in assay [2] it was 15.8%; in assay [3], -0.288%; in assay [4], -5.43%; in assay [5], -11.1%; in assay [6] it was -0.719%. The Percent Effect is 2.28% in [7]; -0.954% in [8]; 0.493% in assay [9]; 3.7% in [10]; -2.98% in assay [11].
With `Cc1ccc(F)c(C(=O)N2CCN(S(C)(=O)=O)[C@@H](C)C2)c1`, the Percent Effect was -1.54% in [1]; 2.74% in assay [2]; 5.45% in [3]; 3.05% in assay [4]; 6.86% in [5]; -1.82% in assay [6]. Moreover, the Percent Effect is 8.7% in assay [7]; 8.46% in assay [8]; -2.15% in [9]; 5% in assay [10]; -2.13% in [11].
For the compound `O=C(NCC1CC1)c1nc(COc2ccc3c(c2)OCO3)no1`, the Percent Effect in assay [1] was 0.685%; in assay [2] it was 4%; in assay [3] it was 1.6%; in assay [4] it was -3.59%; in assay [5] it was -7.07%; in assay [6], -5.46%. Further, the Percent Effect in assay [7] was 15.5%; in [8] it was 7.56%; in [9] it was 4.23%; in assay [10] it was 2.56%; in assay [11] it was -6.83%.
